The structures appear in SMILES notation. Inconclusive results are not listed. The source made the active and inactive calls. Calls come from the whole dose curve; as a rule, active = well fitted inhibition curve with a large enough effect; inconclusive = small, poorly fitted or top-dose-only effect; inactive = no such curve, though single readings can be large or run the other way.

Data on 40 molecules can be found in PubChem BioAssay (NCATS).
% is set by controls: 0 for no effect and ±100 for the full control effect; potency is the fitted concentration of half-maximal effect.

Cytochrome P450 3A4 (Homo sapiens), sequence (P08684 whole entry, looked up): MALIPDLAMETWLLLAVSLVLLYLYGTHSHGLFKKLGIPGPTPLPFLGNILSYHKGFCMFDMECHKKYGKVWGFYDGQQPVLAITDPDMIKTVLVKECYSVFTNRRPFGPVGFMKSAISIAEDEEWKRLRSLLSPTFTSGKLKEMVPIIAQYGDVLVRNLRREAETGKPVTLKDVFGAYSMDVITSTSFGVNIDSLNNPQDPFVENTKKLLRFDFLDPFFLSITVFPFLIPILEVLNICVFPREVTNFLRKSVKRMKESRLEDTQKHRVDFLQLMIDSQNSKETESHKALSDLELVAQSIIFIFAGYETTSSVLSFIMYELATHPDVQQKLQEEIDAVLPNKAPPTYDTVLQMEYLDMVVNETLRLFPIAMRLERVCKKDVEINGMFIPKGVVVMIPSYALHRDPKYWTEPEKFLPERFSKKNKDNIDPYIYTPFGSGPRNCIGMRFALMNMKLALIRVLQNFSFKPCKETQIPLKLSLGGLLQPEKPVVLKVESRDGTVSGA

This assay has as its target Cytochrome P450 3A4 (Homo sapiens) (UniProt P08684). The assay can be described thus: qHTS Assay for Inhibitors and Substrates of Cytochrome P450 3A4 (AID 884). Note: nearly all actives have a fitted effect of over 50% in size. Particulars: recombinant CYP3A4, Luciferin-PPXE luminescence; series mostly up to 57.1 µM; activity change, negative = inhibition: at the top concentration. How it is done:
NIH Molecular Libraries Screening Centers Network [MLSCN]
NIH Chemical Genomics Center [NCGC]
The P450 gene superfamily is involved in the metabolism and clearance of xenobiotics. This assay used human CYP3A4 to measure the dealkylation of luciferin-6' phenylpiperazinylyl (Luciferin-PPXE; […]) to luciferin. The luciferin is then measured by luminescence after the addition of a luciferase detection reagent. Luciferin-PPXE concentration in the assay was equal to its KM for CYP3A4. Inhibitors and some substrates limit the production of luciferin, and decrease measured luminescence.
NCGC Assay Protocol Summary:
Two uL of enzyme and substrate mix (final concentrations: 20nM CYP3A4, 25uM Luciferin-PPXE, 200mM KPO4) were dispensed into a white, solid bottom 1536-well microtiter plate. 23nL of compound was transferred by a pin tool. The plate was incubated at RT for 10 min. Two uL of an NADPH regeneration solution (Promega supplied reagent) was dispensed and the reaction was allowed to continue for 60 min at RT. Then the reaction was stopped by reconstituted luciferin detection buffer. After another 20 min of incubation the plate was read on the ViewLux (Perkin Elmer) at 60 sec exposure and 2x2 binning. This protocol was carried out with Promega-Glo reagents and further information can be found at http://www.promega.com/tbs/tb325/tb325.pdf. Data were normalized to the to AC100 inhibition (57 uM ketoconazole).
Keywords: P450, CYP3A4, Luciferase, MLSMR, MLSCN, NIH Roadmap, qHTS, NCGC
On to `CCCn1c(C)nc2c(NCCCCN(C)C)nc(C)nc21`, for which the “activity change, negative = inhibition” value was -16.3% (inactive).

Turning to `CCCn1c(C)nc2c(NC3CCN(Cc4ccccc4)CC3)nc(C)nc21`, the “activity change, negative = inhibition” value was -21.5% (inactive).

`Cc1nc(NCc2ccccc2)c2nc(-c3ccccc3)n(C(C)CN(C)C)c2n1` (stereo not given): the Potency was 10 µM (active).

For the molecule `COc1ccccc1CNc1ccnc(-c2ccc3c(c2)OCO3)n1`, the Potency is 1.58 µM (active).

As for `COc1ccccc1-c1cncnc1NCCNC(C)=O`, the Potency was 2 µM (active).

Consider `c1csc(CNc2ccnc(-c3ccoc3)n2)c1`, for which the Potency is 7.94 µM (active).

Turning to `Fc1ccc(Nc2ncncc2-c2ccccc2C(F)(F)F)cc1`, the Potency is 0.398 µM (active).

In the case of `CCCn1c(C)nc2c(N3CCCN(Cc4ccccc4)CC3)nc(C)nc21`, the Potency was 7.94 µM (active).

Consider `CCCn1c(C)nc2c(NCCOC)nc(C)nc21`, for which the “activity change, negative = inhibition” value is -9.42% (inactive).

Consider `FC(F)(F)c1cc(CN2CCCC3(CCNCC3)C2)cc(C(F)(F)F)c1`, for which the Potency was 7.94 µM (active).

As for `CC(C)NC(=O)N1CCC2(CC1)CCN(C(=O)c1cccc(F)c1)CC2`, the “activity change, negative = inhibition” value was 61.8% (inactive).

For `CCCCNc1nc(C)nc2c1nc(-c1ccccc1)n2C(C)CCCN(CC)CC` (stereo not given), the Potency is 10 µM (active).

For the molecule `COC(=O)N1CCC2(CCN(Cc3nccs3)CC2)CC1`, the “activity change, negative = inhibition” value is 30.3% (inactive).

For the molecule `O=C(c1cnccn1)N1CCC[C@@]2(CCN(c3ccncc3)C2)C1`, the Potency was 3.16 µM (active).

Regarding `COCCNc1cc(-c2ccccc2C(F)(F)F)ncn1`, the “activity change, negative = inhibition” value was 50.3% (inactive).

Turning to `C[C@@H]1[C@H](O)[C@@H](C)/C=C/C=C/C=C/C=C/C=C/C=C/C=C/[C@H](O[C@@H]2O[C@H](C)[C@@H](O)[C@H](N)[C@@H]2O)C[C@@H]2O[C@](O)(C[C@@H](O)C[C@@H](O)[C@H](O)CC[C@@H](O)C[C@@H](O)CC(=O)O[C@H]1C)C[C@H](O)[C@H]2C(=O)O`, the “activity change, negative = inhibition” value was -13.3% (inactive).

For the molecule `Cc1ccccc1-c1cncnc1Nc1ccc(F)cc1`, the Potency was 0.199 µM (active).

As for `CCN(CC)CCCCn1c(-c2ccccc2)nc2c(Nc3ccccc3)nc(C)nc21`, the “activity change, negative = inhibition” value was -30% (inactive).

Take `CCCn1c(C)nc2c(NCCCCN3CCCC3)nc(C)nc21`: the “activity change, negative = inhibition” value is -27.8% (inactive).

Regarding `O=C(c1cccc(F)c1)N1CCC[C@@]2(CCN(Cc3nccs3)C2)C1`, the Potency was 7.94 µM (active).

With `COC(=O)c1c(-c2cc(OC)c(OC)c(OC)c2)c2ccc(OCc3ccccn3)cc2c(=O)n1-c1ccc(N)cc1`, the Potency was 0.398 µM (active).

Take `CN(C)c1ccc(-c2ccc3ncnc(N(C)C)c3c2)cc1`: the Potency was 6.31 µM (active).

As for `CCCCNc1nc(C)nc2c1nc(-c1ccccc1)n2CC1CCCN1CC` (stereo not given), the Potency was 3.98 µM (active).

As to `CCN1CCCC1Cn1c(-c2ccccc2)nc2c(NCCOC)nc(C)nc21` (stereo not given), the Potency is 20 µM (active).

With `COCCN(CCOC)c1nc(C)nc2c1nc(-c1ccccc1)n2CCN1CCOCC1`, the Potency was 1 µM (active).

Regarding `CCN(CC)CCn1c(-c2ccccc2)nc2c(N3CCOCC3)nc(C)nc21`, the “activity change, negative = inhibition” value was -29.5% (inactive).

Regarding `O=C(c1cc(C(F)(F)F)cc(C(F)(F)F)c1)N1CCC2(CCN(Cc3nccs3)CC2)CC1`, the “activity change, negative = inhibition” value was 58.3% (inactive).

With `CS(=O)(=O)Nc1cccc(-c2ccc3ncnc(NC4CC4)c3c2)c1`, the Potency is 6.31 µM (active).

For `COCC(=O)N1CCC2(CC1)CN(C(c1ccccc1)c1ccccc1)C2`, the “activity change, negative = inhibition” value was 446% (inactive).

Take `Cn1cccc1C(=O)N1CCC2(CC1)CCN(c1ccc(-c3ccccc3)cc1)CC2`: the “activity change, negative = inhibition” value is 77.5% (inactive).

In the case of `COC1=C(OC)C(=O)C(C/C=C(\C)CC/C=C(\C)CC/C=C(\C)CC/C=C(/C)CC/C=C(\C)CC/C=C(\C)CC/C=C(\C)CC/C=C(\C)CC/C=C(\C)CCC=C(C)C)=C(C)C1=O`, the “activity change, negative = inhibition” value was -1.18% (inactive).

Turning to `CN(C)c1ccnc(-c2ccccc2C(F)(F)F)n1`, the “activity change, negative = inhibition” value was 47.9% (inactive).

Consider `COCCN(CCOC)c1nc(C)nc2c1nc(-c1ccccc1)n2CCCN1CCCCC1C` (stereo not given), for which the Potency was 12.6 µM (active).

For `CCN(CC)CCCCn1c(-c2ccccc2)nc2c(N(CCOC)CCOC)nc(C)nc21`, the Potency is 12.6 µM (active).

`CCCn1c(C)nc2c(N3CCN(C)CC3)nc(C)nc21`: the “activity change, negative = inhibition” value is -17.8% (inactive).

Turning to `CCCn1c(-c2ccc(F)cc2)nc2c(N3CCN(Cc4nc(OC)cc(OC)n4)CC3)nc(C)nc21`, the Potency was 3.98 µM (active).

Take `COC(=O)N1CCC[C@@]2(CCN(c3ccncc3)C2)C1`: the Potency was 3.98 µM (active).

Take `CCCn1c(-c2ccc(F)cc2)nc2c(NCCN3CCCC3)nc(C)nc21`: the “activity change, negative = inhibition” value is -24.1% (inactive).

In the case of `COc1cccc(-c2cncnc2NCc2ccccc2)c1`, the Potency is 0.316 µM (active).

As for `CN1CCN(c2ncc3nc(CCc4ccccc4)c(=O)n(Cc4ccc(F)cc4)c3n2)CC1`, the Potency was 5.01 µM (active).
